This is an account of results in PubChem BioAssay.

A short description of assay [1]: antimalarial activity against Dd2 strain (AID 2302;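 active = growth inhibition above 50% at the single 2 µM test dose, taken to imply half-maximal potency below 2 µM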;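 note: 0% = DMSO untreated growth and 100% = chloroquine plus artemisinin killed control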). The following applies: P. falciparum Dd2 in RBCs, LDH growth readout, 72 h; at 2 µM; active compounds read high.
The nature of assay [2]: HepG2 cytotoxicity, primary screen, cytotoxicity control for P. falciparum antimalarial project, cell-based, ATP luminescence (AID 2303;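 active = inhibition above 50%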;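 note: 0% = DMSO wells and 100% = digitonin-killed cells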). The conditions noted are these: HepG2 viability, 24-48 h, at 10 µM, active compounds read high.
Assay [3] concerns the target L-lactate dehydrogenase (Plasmodium falciparum (isolate CDC / Honduras)) (UniProt Q27743). Nature of the assay: PfLDH activity inhibition – cell lysate, 3D7 strain, counter-screen for P. falciparum growth inhibition project (AID 2304).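 Note: 0% = vehicle and 100% = reference inhibitor.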 The conditions noted are these: P. falciparum 3D7 crude extract, LDH APAD/NBT absorbance; at 2 µM; active compounds read high. Background: A counterscreen serves to expose hits that act by an unwanted route or on another target.

Assay [4] is described as follows: inhibition of 3D7 malaria parasite growth – strain 3D7 (AID 2306).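 Note: 0% = DMSO wells and 100% = chloroquine plus artemisinin control wells.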 The following applies: P. falciparum 3D7 erythrocytic growth, LDH absorbance, 72 h; at 2 µM; active compounds read high.
Assay [5] has as its target Calcium-dependent protein kinase 1 (Plasmodium falciparum (isolate 3D7)) (UniProt P62344). Nature of the assay: PfCDPK1 kinase inhibitors, biochemical, TCAMS library (AID 1159585; cut-off not given, nearly all actives have IC50 up to about 0.98 µM;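 note: inhibitors leave more ATP so luminescence rises with inhibition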). The conditions noted are these: recombinant PfCDPK1, Kinase-Glo ATP depletion luminescence.
For assay [6], the target named is Plasmodium falciparum protein kinase 6 (PK6, PF3D7_1337100) (UniProt Q8IDW1). In words: PfPK6 kinase inhibitors, biochemical, TCAMS library (AID 1159586). The following applies: recombinant PfPK6, Kinase-Glo ATP depletion luminescence.
Chain of Plasmodium falciparum protein kinase 6 (PK6, PF3D7_1337100) (Q8IDW1 1-305): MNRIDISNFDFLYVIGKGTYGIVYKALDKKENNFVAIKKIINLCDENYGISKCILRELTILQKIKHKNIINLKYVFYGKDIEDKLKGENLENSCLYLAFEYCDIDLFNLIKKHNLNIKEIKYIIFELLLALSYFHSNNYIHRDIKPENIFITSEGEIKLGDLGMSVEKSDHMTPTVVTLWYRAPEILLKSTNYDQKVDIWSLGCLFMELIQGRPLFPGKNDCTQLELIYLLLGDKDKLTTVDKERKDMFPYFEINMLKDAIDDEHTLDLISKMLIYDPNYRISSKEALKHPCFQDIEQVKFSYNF
Assay [7] deals with Protein kinase 7 (PK7), Plasmodium falciparum 3D7 (PF3D7_0213400) (UniProt Q7YTF7). In words: inhibition of Plasmodium PK7 catalytic activity – biochemical, TCAMS antimalarial set, Kinase-Glo luminescence (AID 1159587). The following applies: recombinant PfPK7, Kinase-Glo ATP depletion luminescence. On the technique in general: Kinase-Glo measures the ATP left after a reaction by luminescence.
Chain of Protein kinase 7 (PK7), Plasmodium falciparum 3D7 (PF3D7_0213400) (Q7YTF7 1-343): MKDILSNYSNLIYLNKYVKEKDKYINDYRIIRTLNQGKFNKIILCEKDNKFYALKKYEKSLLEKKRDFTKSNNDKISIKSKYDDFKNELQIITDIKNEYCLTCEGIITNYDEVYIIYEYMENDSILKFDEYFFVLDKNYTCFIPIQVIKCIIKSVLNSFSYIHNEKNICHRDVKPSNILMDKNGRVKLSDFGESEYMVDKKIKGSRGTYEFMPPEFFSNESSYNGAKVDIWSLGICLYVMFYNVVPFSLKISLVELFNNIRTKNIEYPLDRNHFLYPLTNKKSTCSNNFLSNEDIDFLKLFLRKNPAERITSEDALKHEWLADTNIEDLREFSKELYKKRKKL

The target in assay [8] is Calcium-dependent protein kinase 4 (Plasmodium falciparum (isolate 3D7)) (UniProt Q8IBS5). In words: PfCDPK4 kinase inhibitors, biochemical, TCAMS library (AID 1159588; cut-off not given, nearly all actives have IC50 up to about 0.91 µM). The conditions noted are these: recombinant PfCDPK4, Kinase-Glo ATP depletion luminescence.
Chain of Calcium-dependent protein kinase 4 (Plasmodium falciparum (isolate 3D7)) (Q8IBS5 whole entry, looked up): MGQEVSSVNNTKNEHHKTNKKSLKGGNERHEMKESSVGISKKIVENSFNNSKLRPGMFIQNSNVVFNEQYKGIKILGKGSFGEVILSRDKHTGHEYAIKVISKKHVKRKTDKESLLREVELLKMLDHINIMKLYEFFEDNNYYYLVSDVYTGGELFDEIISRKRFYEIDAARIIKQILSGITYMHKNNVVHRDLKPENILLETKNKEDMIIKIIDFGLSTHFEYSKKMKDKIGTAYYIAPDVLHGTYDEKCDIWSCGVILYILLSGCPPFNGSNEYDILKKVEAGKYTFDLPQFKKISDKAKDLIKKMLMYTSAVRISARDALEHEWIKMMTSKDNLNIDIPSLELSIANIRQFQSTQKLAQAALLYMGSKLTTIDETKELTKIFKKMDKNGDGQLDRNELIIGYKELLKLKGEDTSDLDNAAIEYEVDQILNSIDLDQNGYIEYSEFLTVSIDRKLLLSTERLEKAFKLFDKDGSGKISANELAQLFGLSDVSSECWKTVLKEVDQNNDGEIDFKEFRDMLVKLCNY

SMILES strings stand for the structures. Values without a mark were called inactive. For some of these results: Results with a measured potency or affinity are listed apart. The source made the active and inactive calls. Unless noted, the rule behind the calls is not given here.

Chain of L-lactate dehydrogenase (Plasmodium falciparum (isolate CDC / Honduras)) (Q27743 whole entry, looked up): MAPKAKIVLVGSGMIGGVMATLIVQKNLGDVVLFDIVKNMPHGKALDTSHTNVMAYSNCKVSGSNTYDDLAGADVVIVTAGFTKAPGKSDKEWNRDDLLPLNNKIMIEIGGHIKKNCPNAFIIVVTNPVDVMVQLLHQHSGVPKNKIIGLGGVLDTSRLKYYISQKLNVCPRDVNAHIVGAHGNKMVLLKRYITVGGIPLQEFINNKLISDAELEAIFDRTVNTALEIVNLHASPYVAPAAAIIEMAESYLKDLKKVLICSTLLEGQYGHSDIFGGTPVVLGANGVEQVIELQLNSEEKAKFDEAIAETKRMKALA
Chain of Calcium-dependent protein kinase 1 (Plasmodium falciparum (isolate 3D7)) (P62344 whole entry, looked up): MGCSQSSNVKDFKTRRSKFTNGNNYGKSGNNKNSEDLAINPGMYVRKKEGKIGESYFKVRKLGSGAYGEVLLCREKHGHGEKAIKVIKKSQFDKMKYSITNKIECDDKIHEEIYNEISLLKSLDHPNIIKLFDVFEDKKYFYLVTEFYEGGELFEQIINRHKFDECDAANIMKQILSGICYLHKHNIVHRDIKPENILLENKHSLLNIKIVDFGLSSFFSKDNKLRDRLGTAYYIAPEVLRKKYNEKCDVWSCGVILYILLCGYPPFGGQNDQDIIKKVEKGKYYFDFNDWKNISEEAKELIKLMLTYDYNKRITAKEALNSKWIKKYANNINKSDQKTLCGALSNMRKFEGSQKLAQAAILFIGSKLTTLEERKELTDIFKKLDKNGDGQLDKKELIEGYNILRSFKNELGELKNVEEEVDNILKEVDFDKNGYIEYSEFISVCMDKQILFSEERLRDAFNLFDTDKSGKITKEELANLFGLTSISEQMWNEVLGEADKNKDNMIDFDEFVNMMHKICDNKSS

Consider `OCCNc1nc(Nc2ccccc2)nc2ccccc12`, for which the figures for the growth inhibition in assay [1] and in assay [4] were 61% (active) and 93% (active), respectively. The inhibition in assay [2] and in assay [3] was 5% each time. Also, the result in assay [5], in assay [6], in assay [7] and in assay [8] was inactive.

In the case of `Cc1ccnc(NC(=O)c2cc(-c3cccc([N+](=O)[O-])c3)nc3onc(C)c23)c1`, the results for the growth inhibition in assay [1] and in assay [4] were 44% and 91% (active), respectively. The values for the inhibition in assay [2] and in assay [3] were 5% and -1%, respectively. The outcome in assay [5], in assay [6], in assay [7] and in assay [8] was inactive.

Turning to `CN1CCC(NC(=O)c2cc(Oc3ccc4c(c3)CCN4C(=O)Nc3cccc(C(F)(F)F)c3)ccn2)CC1`, the growth inhibition is 17% in assay [1] and 92% (active) in assay [4]. For the same compound, the inhibition (usually the change of the read-out against control, counted positive when it falls) in assay [2] was 16%; in assay [3] it was -3%. Moreover, the result in assay [5], in assay [6], in assay [7] and in assay [8] was inactive.

For `Cc1cc(N[C@@H](CC(C)C)C(=O)NCc2cccs2)nc(NCCc2ccc(F)cc2)n1`, the growth inhibition in assay [1] was 59% (active); in assay [4], 100% (active). The inhibition in assay [2] was 20%; in assay [3] it was -2%. In addition, the outcome in assay [5], in assay [6], in assay [7] and in assay [8] was inactive.

Turning to `Cc1c(C)c2c(c(C)c1O)CC[C@@](C)(C(=O)N1CCC(CCN3CCC(c4c[nH]c5ccccc45)CC3)CC1)O2`, the growth inhibition is 91% (active) in assay [1] and 98% (active) in assay [4]. In addition, the values for the inhibition in assay [2] and in assay [3] were 37% and 6%, respectively. The result in assay [5], in assay [6], in assay [7] and in assay [8] was inactive.

With `FC(F)(F)c1cc(Nc2ncnc3ccc(Br)cc23)ccc1OCc1ccccc1`, the growth inhibition in assay [1] was 9%; in assay [4] it was 87% (active). In addition, the inhibition was 12% in assay [2] and 6% in assay [3]. Further, the result in assay [5], in assay [6], in assay [7] and in assay [8] was inactive.

With `CN1CCC(COc2ccc(CN3CCC(NC(=O)c4cccc(Cl)c4)CC3)cc2)CC1`, the growth inhibition was 13% in assay [1] and 94% (active) in assay [4]. Also, the inhibition in assay [2] is 16%; in assay [3], -2%. Also, the result in assay [5], in assay [6], in assay [7] and in assay [8] was inactive.

In the case of `Cc1cc2ccccc2n1CC(=O)N1CC(C(=O)N2CCCCC2)Oc2ccccc21` (stereo not given), the growth inhibition in assay [1] was 77% (active); in assay [4], 99% (active). Also, the inhibition was -1% in assay [2] and 2% in assay [3]. Besides, the outcome in assay [5], in assay [6], in assay [7] and in assay [8] was inactive.

For the compound `O=C(NC1CCN(CCCc2ccccc2)CC1)c1ccc(-c2cccc(C(F)(F)F)c2)s1`, the growth inhibition was 47% in assay [1] and 95% (active) in assay [4]. Also, the inhibition in assay [2] is 93% (active); in assay [3], 1%. Also, the outcome in assay [5], in assay [6], in assay [7] and in assay [8] was inactive.

Consider `CCCCCc1ccc(NC(=O)Nc2ccc(Cn3ncc(N4CCCNCC4)c(Cl)c3=O)cc2)cc1`, for which the growth inhibition in assay [1] is 23%; in assay [4] it was 87% (active). Moreover, the figures for the inhibition in assay [2] and in assay [3] were 15% and 3%, respectively. In addition, the outcome in assay [5], in assay [6], in assay [7] and in assay [8] was inactive.

Consider `N#Cc1ccc(N2C[C@@H](OCc3ccccc3)C[C@H]2C(=O)NCCC(c2ccccc2)c2ccccc2)c2ccccc12`, for which the figures for the growth inhibition in assay [1] and in assay [4] were 96% (active) and 93% (active), respectively. Further, the inhibition is 11% in assay [2] and -6% in assay [3]. Also, the outcome in assay [5], in assay [6], in assay [7] and in assay [8] was inactive.

For `COc1cc(-n2cnc3cc(-c4ccc(Cl)cc4)sc3c2=O)ccc1OCCN1CCC(c2cccc(NC(C)=O)c2)CC1`, the growth inhibition in assay [1] was 80% (active); in assay [4], 99% (active). The values for the inhibition in assay [2] and in assay [3] were 61% (active) and -4%, respectively. In addition, the result in assay [5], in assay [6], in assay [7] and in assay [8] was inactive.

Take `NC(=O)c1cccc(CNC(=O)NC[C@H]2CN(Cc3ccc(Cl)c(Cl)c3)CCO2)c1`: the values for the growth inhibition in assay [1] and in assay [4] were 65% (active) and 98% (active), respectively. For the same compound, the results for the inhibition in assay [2] and in assay [3] were -3% and 1%, respectively. In addition, the result in assay [5], in assay [6], in assay [7] and in assay [8] was inactive.

`COc1cc2nc(SCCCC#N)n(C3CCCCCC3)c(=N)c2cc1OC`: the figures for the growth inhibition in assay [1] and in assay [4] were 9% and 89% (active), respectively. The inhibition in assay [2] and in assay [3] was 0% in each case. The result in assay [5], in assay [6], in assay [7] and in assay [8] was inactive.

As for `CC(C)c1ccc(NC(=O)NC2CCN(CCCCCNC(=O)/C=C/c3ccc(Cl)c(Cl)c3)CC2)cc1`, the results for the growth inhibition in assay [1] and in assay [4] were 19% and 100% (active), respectively. The inhibition was -5% in assay [2] and -2% in assay [3]. The outcome in assay [5], in assay [6], in assay [7] and in assay [8] was inactive.

As for `CS(=O)(=O)NCCCNCc1ccc(-c2cccc(-c3nc4ccc(C(F)(F)F)cc4[nH]3)c2)cc1`, the growth inhibition is 83% (active) in assay [1] and 100% (active) in assay [4]. For the same compound, the figures for the inhibition in assay [2] and in assay [3] were 17% and 1%, respectively. Moreover, the outcome in assay [5], in assay [6], in assay [7] and in assay [8] was inactive.

As to `CC(C)(C)c1ccc2nc(-c3ccc(/C=C/C(=O)NCc4ccc(Cl)c(Cl)c4)cc3)[nH]c2c1`, the figures for the growth inhibition in assay [1] and in assay [4] were 17% and 97% (active), respectively. Also, the inhibition is 41% in assay [2] and 0% in assay [3]. The result in assay [5], in assay [6], in assay [7] and in assay [8] was inactive.

On to `N#Cc1cccc(NC(=O)Nc2ccc(-c3ccc(-c4nc5ccc(C(F)(F)F)cc5[nH]4)cc3)cc2)c1`, for which the growth inhibition in assay [1] was 100% (active); in assay [4] it was 102% (active). The inhibition in assay [2] was 51% (active); in assay [3], -2%. For the same compound, the outcome in assay [5], in assay [6], in assay [7] and in assay [8] was inactive.

In the case of `COc1ccc(CNCCc2cccs2)cc1-c1ccc(OC)c(S(=O)(=O)NCCN2CCCC2)c1`, the values for the growth inhibition in assay [1] and in assay [4] were 19% and 96% (active), respectively. The values for the inhibition in assay [2] and in assay [3] were 16% and 1%, respectively. The result in assay [5], in assay [6], in assay [7] and in assay [8] was inactive.

Consider `O=C1NC(=O)C(c2ccc(Cl)cc2)=C1Nc1cccc(S(=O)(=O)C(F)(F)F)c1`, for which the growth inhibition in assay [1] is 51% (active); in assay [4], 99% (active). For the same compound, the inhibition is 1% in assay [2] and -2% in assay [3]. Further, the result in assay [5], in assay [6], in assay [7] and in assay [8] was inactive.
